Results filed as inconclusive are left out. Where a call stands in place of a potency, no number is given. Calls of active or inactive are those of the source. Calls follow the shape of the dose curve; as a rule, active = well fitted inhibition curve with a large enough effect; inconclusive = small, poorly fitted or top-dose-only effect, or effect the other way; inactive = flat fitted curve, though single readings scatter.
Potency is read from the fitted curve at half-maximal effect.

Chain of Ubiquitin carboxyl-terminal hydrolase 2 (Homo sapiens) (O75604 whole entry, looked up): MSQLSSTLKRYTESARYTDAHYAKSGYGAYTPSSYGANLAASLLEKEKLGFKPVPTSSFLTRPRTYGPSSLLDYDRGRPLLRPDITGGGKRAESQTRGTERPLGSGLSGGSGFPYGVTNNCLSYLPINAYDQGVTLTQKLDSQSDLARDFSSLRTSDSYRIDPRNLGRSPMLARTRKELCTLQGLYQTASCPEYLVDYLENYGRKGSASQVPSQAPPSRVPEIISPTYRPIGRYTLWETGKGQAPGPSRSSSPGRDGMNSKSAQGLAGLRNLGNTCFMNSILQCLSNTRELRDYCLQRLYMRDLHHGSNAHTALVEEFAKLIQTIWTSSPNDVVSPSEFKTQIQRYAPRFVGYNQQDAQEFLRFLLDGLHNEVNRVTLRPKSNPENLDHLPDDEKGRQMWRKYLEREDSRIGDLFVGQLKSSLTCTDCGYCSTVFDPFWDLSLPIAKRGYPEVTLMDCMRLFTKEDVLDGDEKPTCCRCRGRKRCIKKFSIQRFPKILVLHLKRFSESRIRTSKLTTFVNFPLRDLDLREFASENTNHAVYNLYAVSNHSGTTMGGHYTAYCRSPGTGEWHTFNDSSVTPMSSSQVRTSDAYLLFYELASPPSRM

In this experiment the target is Ubiquitin carboxyl-terminal hydrolase 2 (Homo sapiens) (UniProt O75604). In words: Confirmation Assay for Inhibitors of Ubiquitin-specific Protease USP2a Using CHOP2 as the Reporter. Also: nearly all actives have a fitted effect of over 55% in size. Conditions: USP2 core, Ub-CHOP2 coupled reporter fluorescence; series mostly up to 38.3 µM. Summed up:
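Ub-CHOP2 cleavage coupled to reporter activation was read by fluorescence after 60 min at RT, with 25 nM final Ub-CHOP2 and substrate. Enzyme (10 nM final USP2 core) first sat 30 min with compound; data were normalized to NEM and fitted to concentration-response curves.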
As for `CCNC1=C(Cl)C(=O)c2ccccc2C1=O`, the Potency entry was “inactive”. On to `Cc1cc(=O)oc(C)c1C(=O)NCCc1ccccc1`, for which the Potency result is “inactive”. For the compound `CCOC(=O)C1CCN(CC(O)COc2ccc(C(C)(C)C)cc2)CC1` (stereo unspecified), the Potency result is “inactive”. For the compound `COc1ccc(C(=O)N/C(=C\c2cccs2)C(=O)N2CCN(C)CC2)cc1OC`, the Potency result is “inactive”. In the case of `CC(C)CC(=O)NC(=S)Nc1nc(-c2ccc(Cl)cc2)cs1`, the Potency result is “inactive”.

For `O=C(Nc1nnc(-c2ccco2)s1)C1CCCCC1`, the Potency result was “inactive”. For `Cc1ccc(C)n1-c1cc(S(=O)(=O)N2CCOCC2)ccc1N1CCCC1`, the Potency entry is “inactive”. Take `C#CCOCCOCCOCCNc1nc(N2CCN(C(=O)CCCCCCCCCCNC(=O)[C@H](CO)n3cc(CCCSC)nn3)CC2)nc(N2CCN(C(=O)CCCCCCCCCCNC(=O)[C@H](CCCN=C(N)N)n3cc(C[C@@H](C)CC)nn3)CC2)n1`: the Potency is 18.5 µM (active). Turning to `CCOC(=O)c1c(C)c(C(=O)O)n(C)c1C`, the Potency entry was “inactive”. Take `Cc1nn(CC(=O)Nc2cccc(S(N)(=O)=O)c2)c(C)c1[N+](=O)[O-]`: the Potency entry is “inactive”. For the compound `O=C(NN1C(=O)/C(=C/C=C/c2ccco2)SC1=S)c1ccncc1`, the Potency is 13.1 µM (active). Take `CCCCCc1ccc(OCCOCCn2c[n+](C)c3ccccc32)c(CCCCC)c1`: the Potency result is “inactive”. As to `Cc1ccc(/C(O)=C/C(=O)C(=O)NNC(=O)C(O)(c2ccccc2)c2ccccc2)cc1`, the Potency is 14.7 µM (active). For `O=C(COc1ccccc1)NCCSc1ccccc1`, the Potency result was “inactive”. Take `CCOC(=O)c1c(NC(C)=O)sc2c1CCCNC2=O`: the Potency entry is “inactive”. Regarding `CCCCCCCCCC[N+](C)(C)CC/C=C1/c2ccccc2Sc2ccc(Cl)cc21`, the Potency is 13.1 µM (active).

These data come from PubChem BioAssay AID493168 (National Center for Advancing Translational Sciences (NCATS), 2011).
